The structures appear in SMILES notation. Values joined by “and” are separate entries in the source; they are usually repeats but may differ in a detail not shown here. Equal entries are not always repeated. About 83,000 compounds went through this panel and 20% of them were active in at least one assay; those are over-represented in the sample as a whole.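 Single-concentration screen, 48 h exposure, 96-well plates. Endpoint: percent growth. Below 10 = active.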 A number with no mark means an inactive call. Active and inactive are the calls of the source.

Consider seven compounds from PubChem BioAssay (NCI).

Some test systems named below: SK-MEL-2 melanoma; EKVX NSCLC; SN12C renal; UO-31 renal; TK-10 renal; ACHN renal; CAKI-1 renal; A498 renal; CCRF-CEM leukemia; MOLT-4 leukemia; SR leukemia; RPMI-8226 leukemia; OVCAR-8 ovarian; OVCAR-5 ovarian; OVCAR-4 ovarian; SK-OV-3 ovarian; IGROV1 ovarian; OVCAR-3 ovarian; HS 578T breast; NCI/ADR-RES ovarian.
Common to all, as to experiment: NCI-60 one-dose screen, 48 h (100 = growth as untreated, 0 = no growth, -100 = all killed)
Details in all cases: 10 µM unless noted

For `CCCCN1C(=O)/C(=C\C(=O)c2cc3ccccc3oc2=O)c2ccccc21`, the growth with SK-MEL-2 melanoma is 79.8%; in the assay on EKVX NSCLC, 84.5%; in the assay with SN12C renal, 56.2%; with UO-31 renal it was 32.1%; in the assay on TK-10 renal, 57.7%; in the assay with ACHN renal, 0.901% (active). Also, the growth with CAKI-1 renal is 70.8%; in the assay on A498 renal, 161%; in the assay with CCRF-CEM leukemia it was 25.5%; in the assay with MOLT-4 leukemia it was 3.77% (active); in the assay on SR leukemia, -2.51% (active); in the assay on RPMI-8226 leukemia, 23.7%. For the same compound, the growth in the assay with OVCAR-8 ovarian was 67.3%; in the assay on OVCAR-5 ovarian it was 96.7%; with OVCAR-4 ovarian, 83.9%; in the assay on SK-OV-3 ovarian, 110%; with IGROV1 ovarian it was 70.2%; in the assay with OVCAR-3 ovarian, 34.3%. The growth is 75.6% with HS 578T breast and 67.5% in the assay on NCI/ADR-RES ovarian.
For `COc1ccc(-c2cc(C(=O)N=Nc3c(O)[nH]c4ccc(Cl)cc34)c3ccccc3n2)cc1`, the growth with SK-MEL-2 melanoma is 63.4%; with EKVX NSCLC it was 21.3%; in the assay with SN12C renal it was 51.4%; with UO-31 renal, 80.6%; in the assay with TK-10 renal, 116%; with ACHN renal, -6.95% (active). The growth is 44.6% in the assay with CAKI-1 renal; 148% in the assay on A498 renal; 85.7% with CCRF-CEM leukemia; 68.8% in the assay with MOLT-4 leukemia; 53.1% in the assay on SR leukemia; 102% in the assay on RPMI-8226 leukemia. The growth with OVCAR-8 ovarian is 22.1%; with OVCAR-5 ovarian, 42.5%; with OVCAR-4 ovarian it was 23.7%; with SK-OV-3 ovarian it was 78.1%; in the assay on IGROV1 ovarian, -18.8% (active); in the assay with OVCAR-3 ovarian it was 44.2%. The growth in the assay with HS 578T breast was 77.6%; in the assay with NCI/ADR-RES ovarian, 28.7%.
In the case of `N#Cc1c(-c2ccc(F)cc2)nc(SCc2ccccc2)nc1N1CCNCC1`, the growth is -82.9% (active) in the assay with SK-MEL-2 melanoma; -98.3% (active) in the assay with EKVX NSCLC; -93.5% (active) in the assay on SN12C renal; -82.7% (active) in the assay on UO-31 renal; -88.3% (active) in the assay with TK-10 renal; -99% (active) in the assay with ACHN renal. Further, the growth was -95.3% (active) in the assay on CAKI-1 renal; -13.8% (active) with A498 renal; -3.47% (active) in the assay on CCRF-CEM leukemia; -0.64% (active) with MOLT-4 leukemia; -10.3% (active) with SR leukemia; -58% (active) in the assay on RPMI-8226 leukemia. Further, the growth is -77.5% (active) in the assay on OVCAR-8 ovarian; -96.3% (active) in the assay on OVCAR-5 ovarian; -75% (active) with OVCAR-4 ovarian; -67.9% (active) in the assay with SK-OV-3 ovarian; -95.6% (active) in the assay with IGROV1 ovarian; -61.3% (active) in the assay on OVCAR-3 ovarian. The growth with HS 578T breast is -45.6% (active); in the assay with NCI/ADR-RES ovarian it was -51.1% (active).
Take `Nc1nnc(-c2cncc(Br)c2)c(-c2c[nH]c3ccc(Cl)cc23)n1`: the growth is 111% in the assay with SK-MEL-2 melanoma; 78.4% in the assay on EKVX NSCLC; 83.2% in the assay on SN12C renal; 41.4% in the assay on UO-31 renal; 111% in the assay with TK-10 renal; 66.1% with ACHN renal. Besides, the growth in the assay on CAKI-1 renal was 59.1%; with A498 renal it was 112%; in the assay with CCRF-CEM leukemia, 52.9%; in the assay with MOLT-4 leukemia, 54.4%; in the assay with SR leukemia, 54.1%; with RPMI-8226 leukemia it was 48.5%. Further, the growth was 89.8% with OVCAR-8 ovarian; 94.2% in the assay on OVCAR-5 ovarian; 56.2% in the assay on OVCAR-4 ovarian; 103% in the assay with SK-OV-3 ovarian; 68.6% in the assay on IGROV1 ovarian; 100% with OVCAR-3 ovarian. The growth with HS 578T breast was 76.6%; in the assay on NCI/ADR-RES ovarian it was 63.5%.
Consider `COc1cc(NC(=O)CSc2nnc(-c3ccc(-c4nc5ccc(Cl)cc5[nH]4)cc3)o2)cc(OC)c1OC`, for which the growth in the assay with SK-MEL-2 melanoma was 40.3%; with EKVX NSCLC, 81.1%; in the assay on SN12C renal it was 46.6%; in the assay on UO-31 renal it was 64%; in the assay with TK-10 renal, 93.9%; in the assay on ACHN renal, 74.9%. Besides, the growth in the assay with CAKI-1 renal is 68.3%; with A498 renal it was 137%; in the assay with CCRF-CEM leukemia, 15%; in the assay with MOLT-4 leukemia, 34.2%; in the assay with SR leukemia it was 35.7%; with RPMI-8226 leukemia, 25%. The growth in the assay on OVCAR-8 ovarian is 62.6%; in the assay on OVCAR-5 ovarian, 71.4%; in the assay with OVCAR-4 ovarian it was 64.8%; in the assay with SK-OV-3 ovarian, 109%; with IGROV1 ovarian, 52.7%; with OVCAR-3 ovarian, 21.7%. Further, the growth was 53.3% in the assay with HS 578T breast and 63.6% in the assay on NCI/ADR-RES ovarian.
On to `Nc1cc(-c2c[nH]c3ccc(Cl)cc23)nc2cc(-c3c[nH]c4ccccc34)nn12`, for which the growth in the assay on SK-MEL-2 melanoma was -45.8% (active); in the assay on EKVX NSCLC, -23.7% (active); in the assay on SN12C renal it was 6.54% (active); in the assay on UO-31 renal, -4.79% (active); with TK-10 renal it was -7.78% (active); in the assay on ACHN renal, 0.126% (active). Also, the growth in the assay with CAKI-1 renal is -19.1% (active); with A498 renal, -14% (active); with CCRF-CEM leukemia it was -16.6% (active); in the assay on MOLT-4 leukemia, -27.4% (active); in the assay on SR leukemia, 10.2%; with RPMI-8226 leukemia it was 0.472% (active). Further, the growth is -4.93% (active) in the assay on OVCAR-8 ovarian; -50.4% (active) in the assay on OVCAR-5 ovarian; 19.8% in the assay on OVCAR-4 ovarian; 5.29% (active) in the assay with SK-OV-3 ovarian; 2.75% (active) in the assay on IGROV1 ovarian; -52.7% (active) in the assay with OVCAR-3 ovarian. Besides, the results for the growth with HS 578T breast and in the assay on NCI/ADR-RES ovarian were -3.21% (active) and -3.2% (active), respectively.
Turning to `CS(=O)(=O)Nc1cccc(-n2c(COc3ccc(OC(F)(F)F)cc3)nc3ccccc32)c1`, the growth in the assay with SK-MEL-2 melanoma is 86% and 110%; with EKVX NSCLC it was 86.4% and 98%; in the assay with SN12C renal, 113% and 115%; in the assay on UO-31 renal, 51.1% and 87.7%; in the assay with TK-10 renal, 105% and 111%; in the assay on ACHN renal it was 81% and 109%. The growth in the assay with CAKI-1 renal is 61.4% and 99.4%; with A498 renal, 98.2% and 127%; with CCRF-CEM leukemia it was 93.3% and 99.8%; in the assay with MOLT-4 leukemia it was 80.3% and 97%; in the assay with SR leukemia, 68.3% and 83.2%; in the assay on RPMI-8226 leukemia, 76.7% and 98.1%. The growth was 93.1% and 110% in the assay on OVCAR-8 ovarian; 124% with OVCAR-5 ovarian; 84.9% and 104% in the assay with OVCAR-4 ovarian; 76% and 95.4% with SK-OV-3 ovarian; 56.4% and 111% in the assay on IGROV1 ovarian; 107% and 112% with OVCAR-3 ovarian. Further, the growth in the assay with HS 578T breast is 47.9% and 101%; in the assay on NCI/ADR-RES ovarian it was 88.2% and 107%.
